# Reference: PubChem BioAssay (EPA / NIEHS)
# Results filed as inconclusive are left out. The source made the active and inactive calls. How the source made its calls, unless noted: active means hit-call score of the fitted dose curve at least 0.9, where 1 is the maximum; inactive means score below 0.9.
# Columns and labels:
# [1] = IUF_NPC1_cytotoxicity_72hr: Cytotoxicity Assessment at 72 hours in the Leibniz Research Institute for Environmental Medicine (IUF) Neural Progenitor Cell Proliferation Assay (NPC1) (AID 2284332; active means hit-call score of the fitted dose curve at least 0.9, where 1 is the maximum;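 further: rising LDH signal means more cytotoxicity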)
# In short: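 Readout is fluorescence from LDH-dependent resazurin conversion, sampled from culture medium after compound contact lasting 72 h. Each well holds one 0.25-0.35 mm human progenitor sphere kept at 37C, 5% CO2 with EGF and FGF.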
# [2] = CCTE_Deisenroth_5AR_NBTE_donor: CCTE's 5alpha-reductase NanoBRET Target Engagement Assay […], Deisenroth Lab (AID 2284319); conditions: actives raise or lower the signal
# Experimental: CCTE_Deisenroth_5AR NBTE (5alpha-reductase NanoBRET Target Engagement Assay) is a cell-based, single-readout assay that uses HEK293T, a human kidney cell line, with measurements taken at 5 hours after chemical dosing in a 384 well plate. This assay includes a primary and secondary screen as well as an autofluorscence screen.CCTE_Deisenroth_5AR NBTE_donor is one of four assay components measured from the CCTE_Deisenroth_5AR NBTE assay. It is designed to make measurements of donor luminescence, as detected by bioluminescence intensity emission signals using spectrometry technology.Data from the assay component CCTE_Deisenroth_5AR NBTE_donor was analyzed into 1 assay endpoint. This assay endpoint, CCTE_Deisenroth_5AR NBTE_donor, was analyzed with bidirectional fitting relative to DMSO as the negative control and baseline of activity. Using a type of inducible reporter, gain or loss-of-signal activity can be used to understand changes in the donor luminescence as related to 5alpha-reductase catalytic function. Furthermore, this assay endpoint can be referred to as a secondary readout, because this assay has produced multiple assay endpoints where this one serves an artifact detection function.
# For transient expression of the SRD5A2-NanoLuc fusion protein, HEK293T cells are reverse transfected with pNLF1-C-SRD5A2 expression vector and incubated for 20 hours to facilitate fusion protein expression. For assay setup, 384-well non-binding surface (NBS) microplates are pre-dispensed with test chemical across an 8-point concentration series (10 nM - 29.9 uM) with two technical replicates per run. Cell suspensions are dispensed into the microplates and incubated with test chemical for a duration of three hours. Following pre-incubation with test chemical, the testosterone tracer is dispensed into each well and incubated an additional two hours. The total incubation period with test chemical is five hours, with testosterone tracer added the final two hours to reach target engagement equilibrium. For the NanoBRET endpoint measurements, a solution of Nano-Glo substrate and extracellular NanoLuc inhibitor solution is added to each test well and immediately scanned on a plate reader configured with multichromatic emission settings for donor luminescence ([…]) and acceptor fluorescence ([…]). DMSO solvent controls are included as baseline control. Plate-matched samples are run with mock tracer conditions or testosterone tracer to discriminate any potential non-specific substrate interference.
# [3] = CCTE_Deisenroth_5AR_NBTE_acceptor: CCTE's 5alpha-reductase NanoBRET Target Engagement Assay - Autofluorescence Screen, Deisenroth Lab (AID 2284321); conditions: actives raise or lower the signal;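 further: compound fluorescence in the acceptor channel under 460 nm excitation flags autofluorescence artifacts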
# In short: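 HEK293T cell-based NanoBRET assay read 5 h after dosing; this acceptor channel serves as an autofluorescence artifact screen. Chemicals at nominal 100 uM were scanned in three independent runs (n=3), excitation 460 nm. Fitting was bidirectional versus DMSO baseline.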
# SRD5A2 (gene 6716) = assay: CCTE_Deisenroth_5AR_NBTE_ratio: CCTE's 5alpha-reductase NanoBRET Target Engagement Assay - Ratio, Deisenroth Lab (AID 2284322); conditions: actives raise or lower the signal
# In short: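 SRD5A2-NanoLuc HEK293T; cmpd 10 nM-29.9 uM, 3 h preinc + testosterone tracer 2 h; NanoBRET ratio 650/460; bidirectional fit vs DMSO.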
# TTR (gene 7276) = assay: CCTE_GLTED_hTTR_0.5uM: CCTE's human Transthyretin (hTTR) Inhibition Assay, with 0.5uM TTR, Great Lakes Toxicology and Ecology Division (GLTED) Lab (AID 2284320)
# In short: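 Probe (ANSA) displacement from 0.5 uM human transthyretin was followed by fluorescence (ex 380, em 475) after a 2 h incubation with chemical. Activity was scored as signal loss and fitted positively relative to DMSO.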
# [4] = CCTE_Mundy_HCI_iCellGluta_NOG_NeuriteLength: CCTE's Neurite Outgrowth Assay in iCellGluta cells for Neurite Length, Mundy Lab (AID 2284318; active means hit-call score of the fitted dose curve at least 0.9, where 1 is the maximum)
# In short: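 Automated high-content imaging of betaIII-tubulin (Alexa Fluor-488) and Hoechst-stained cells gave neurite length, normalized to the DMSO baseline.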
# [5] = TAMU_PeakParms_SingleDonor1434_Asystole: Texas A&M University (TAMU) 1.5-hr Human Induced Pluripotent Stem Cell (iPSC)-derived Cardiomyocytes Calcium (Ca+2) Flux Assay for Cardiotoxicity: Asystole (quiescence of beating) (AID 2284328; active means hit-call score of the fitted dose curve at least 0.9, where 1 is the maximum)
# Experimental: TAMU_PeakParms is a cell-based, multiplexed-readout assay that uses iPSC-derived cardiomyocytes with measurements taken at 1.5 hours after chemical dosing in a microplate: 384-well plate.TAMU_PeakParms_SingleDonor1434_Chronotopy is a phenotype derived from the peak.freq.avg parameter and uses an EC95 as its POD (95% decrease in beat rate, compared to controls). Peak.Freq.Avg measures the average peak frequency, in beats per second, using Fluorescence intensity as a functional reporter from Calcium (Ca+2) flux assay technology. There is no preprocessing performed on the data used to model this phenotype.Data from the assay component TAMU_PeakParms_SingleDonor1434_Asystole was analyzed into 1 assay endpoint. This assay endpoint, TAMU_PeakParms_SingleDonor1434_Asystole, was analyzed in the positive analysis fitting direction relative to DMSO as the negative control and baseline of activity. Using a type of functional reporter, loss-of-signal activity can be used to understand changes in the cardiac function. To generalize the intended target to other relatable targets, this assay endpoint is annotated to the cardiomyocyte function intended target family, where the subfamily is cessation of beating.
# Each test compound from the chemical master plates was transferred into new tissue culture-treated 384-well microplates using acoustic dispensing (Labcyte Echo 550, Beckman Coulter, Indianapolis, IN) in amounts that would result in 5x concentrations (1, 5, 50, 500 uM) in the working plate in a final volume of 50 uL. Chemicals were randomly divided into 16 separate 384-well plates for screening such that the outer-most wells were left empty (308 wells were used on each plate). Fifteen of the plates contained unique test chemicals (n = 65 chemicals, 4 concentrations, one replicate each), positive controls (n = 10 chemicals, one concentration, 3 replicates each), vehicle (0.5% DMSO, n = 12), and media-only (n = 6) wells. Plate 16 contained test chemicals (n = 54 chemicals, 4 concentrations, one replicate each), inter-plate replicates (n = 11 chemicals with replicates, 4 concentrations, one replicate each), and the same design of positive controls and vehicle- and media-only wells as other plates. These plates were stored at -80C until the day of the assay. On assay day, the 5x concentrated chemical working plate was prepared by adding 50 uL cardiomyocyte maintenance medium containing 2.5% v/v DMSO to each well of the microplates. Then, 12.5 uL of 5x concentrated test chemical solution was added to the test plate to yield final concentrations of 0.2, 1, 10, and 100 uM in 0.5% v/v DMSO using the liquid handling robotics of the FLIPR Tetra. […]
# [6] = VALA_TUBHUV_Antagonist_TubuleLength: VALA Sciences human Umbilical Vein Endothelial Tubule Formation (TUBHUV) Antagonism Assay (AID 2284325; active means hit-call score of the fitted dose curve at least 0.9, where 1 is the maximum)
# In short: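 Tubule length was imaged via CD31 immunofluorescence after a further 3-day compound exposure in 10 ng/ml VEGF, following 3-day pre-culture of HUVEC with HDF at 1:3. Vehicle 0.1% DMSO; suramin (100 uM) inhibition control.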
# [7] = system: Brachyury (BRA) Protein Expression, Deisenroth Lab, TBXT (gene 6862); assay: CCTE_Deisenroth_DEVTOX-GLR_legacy_Bra: (Legacy) CCTE's DevTox GLR-Endo Assay Evaluation of Brachyury (BRA) Protein Expression, Deisenroth Lab (AID 2284329)
# In short: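 Readout: percent Bra+ cells by high-content fluorescence imaging, Bra+ meaning mean intensity 5x BMAD over pluripotent control median. RUES2-GLR cells dosed twice over 48 h differentiation; DMSO-control median subtracted before concentration-response fitting.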
# [8] = CCTE_Deisenroth_DEVTOX-GLR_legacy_CellCount: (Legacy) Viability Assessment in CCTE's DevTox GLR-Endo Assay, Deisenroth Lab (AID 2284331); conditions: actives raise or lower the signal
# Experimental: CCTE_Deisenroth_DEVTOX-GLR_legacy assay is a cell-based, multiplex-readout assay that uses RUES2-GLR, a human pluripotent cell line, with measurements taken at 48 hours after chemical dosing in a 384-well microplateCCTE_Deisenroth_DEVTOX-GLR_legacy_CellCount is one of 4 assay components calculated from the CCTE_Deisenroth_DEVTOX-GLR_legacy assay that measures an increase in cell count. It is designed to make measurements of nuclei count, a form of cell viability, as detected with optical fluorescence microscopy by Perkin Elmer Harmony nuclei detection algorithm. The assay endpoints were analyzed with bidirectional fitting relative to 0.2% DMSO control in the DEVTOX-GLR assay.Data from the assay component CCTE_Deisenroth_DEVTOX-GLR_legacy_CellCount was analyzed into 1 assay endpoint. This assay endpoint, CCTE_Deisenroth_DEVTOX-GLR_legacy_CellCount, was analyzed with bidirectional fitting relative to DMSO as the negative control and baseline activity. Using nuclei counting, gain or loss-of-signal activity can be used to understand changes in cell viability. Furthermore, this assay endpoint can be referred to as a primary readout, because this assay has produced multiple assay endpoints where this one serves as a measure of cytotoxicity. […]
structure (smiles),measurement,setting,value
CCCCOCCOP(=O)(OCCOCCCC)OCCOCCCC,outcome,[1],inactive
c1ccc2c(c1)Nc1ccccc1S2,outcome,[2],inactive
same,outcome,[3],inactive
same,AC50,SRD5A2 (gene 6716),23.7 µM (active)
OCC(F)(F)OC(F)(F)C(F)(F)OC(F)(F)CO,AC50,TTR (gene 7276),40.1 µM (active)
O=C(O)C(F)(F)OC(F)(F)C(F)(F)OC(F)(F)C(=O)O,outcome,[4],inactive
same,AC50,TTR (gene 7276),0.746 µM (active)
O=P(Oc1ccccc1)(Oc1ccccc1)Oc1ccccc1,outcome,[5],inactive
same,outcome,[1],inactive
O=C(O)C1C(C(=O)O)C2(Cl)C(Cl)=C(Cl)C1(Cl)C2(Cl)Cl (configuration not stated),outcome,[2],inactive
same,outcome,[3],inactive
same,outcome,SRD5A2 (gene 6716),inactive
CCCN(CCC)c1c([N+](=O)[O-])cc(C(C)C)cc1[N+](=O)[O-],outcome,[2],inactive
same,outcome,[3],inactive
same,outcome,SRD5A2 (gene 6716),inactive
O=S(=O)(F)C(F)(F)C(F)(F)C(F)(F)C(F)(F)C(F)(F)C(F)(F)C(F)(F)C(F)(F)F,AC50,TTR (gene 7276),55 µM (active)
C=CC(=O)OCC(F)(F)C(F)F,AC50,TTR (gene 7276),56.8 µM (active)
CC(C)(C)c1ccccc1OP(=O)(Oc1ccccc1)Oc1ccccc1,outcome,[5],inactive
same,outcome,[1],inactive
O=C(O)C=CC(F)(C(F)(F)F)C(F)(F)F,outcome,[4],inactive
same,AC50,TTR (gene 7276),9.44 µM (active)
CC1(C)CN=C(NN=C(/C=C/c2ccc(C(F)(F)F)cc2)/C=C/c2ccc(C(F)(F)F)cc2)NC1,AC50,[2],50 µM (active)
same,AC50,[3],50 µM (active)
same,AC50,SRD5A2 (gene 6716),50 µM (active)
OCC(F)(F)OC(F)(F)C(F)(F)OC(F)(F)C(F)(F)OC(F)(F)CO,AC50,TTR (gene 7276),9.52 µM (active)
CCOP(=S)(OCC)SCSCC,outcome,[4],inactive
same,outcome,[2],inactive
same,outcome,[3],inactive
same,outcome,SRD5A2 (gene 6716),inactive
same,outcome,[1],inactive
CCC1(c2ccccc2)C(=O)N=C(O)NC1=O (configuration not stated),outcome,[5],inactive
CCOc1ccc(C(C)(C)COCc2cccc(Oc3ccccc3)c2)cc1,outcome,[4],inactive
same,outcome,[1],inactive
CCCCC(CC)COP(=O)(Oc1ccccc1)Oc1ccccc1 (configuration not stated),outcome,[5],inactive
OCC(F)(F)OC(F)(F)C(F)(F)OC(F)(F)C(F)(F)OC(F)(F)F,AC50,TTR (gene 7276),51.7 µM (active)
O=S1(=O)OCC2C(CO1)C1(Cl)C(Cl)=C(Cl)C2(Cl)C1(Cl)Cl (configuration not stated),outcome,[1],inactive
ClC1=C(Cl)C2(Cl)C3C(Cl)C(Cl)CC3C1(Cl)C2(Cl)Cl (configuration not stated),outcome,[2],inactive
same,outcome,[3],inactive
same,outcome,SRD5A2 (gene 6716),inactive
COC(=O)C(F)(F)C(F)(F)OC(F)(C(F)(F)F)C(F)(F)OC(F)=C(F)F (configuration not stated),AC50,TTR (gene 7276),0.977 µM (active)
CO/N=C(/C(=O)OC)c1ccccc1COc1ccccc1C,AC50,[4],19.7 µM (active)
same,outcome,[1],inactive
O=P(OCC(Br)CBr)(OCC(Br)CBr)OCC(Br)CBr (configuration not stated),outcome,[2],inactive
same,outcome,[3],inactive
same,AC50,SRD5A2 (gene 6716),26.8 µM (active)
Cc1ccc(N)cc1N,outcome,[6],inactive
O=C(O)C(F)(OC(F)(F)C(F)(F)C(F)(F)F)C(F)(F)F (configuration not stated),outcome,[4],inactive
same,outcome,[1],inactive
O=P1(N(CCCl)CCCl)NCCCO1 (configuration not stated),outcome,[7],inactive
same,outcome,[8],inactive
O=C(O)C(F)(F)OC(F)(F)C(F)(F)OC(F)(F)F,outcome,[4],inactive
same,AC50,TTR (gene 7276),3.59 µM (active)
